Experimental findings from PubChem BioAssay AID623997 (National Center for Advancing Translational Sciences (NCATS), 2012) are described below.

The structures appear in SMILES notation. Inconclusive results are not listed. A number with no mark means an inactive call. Calls of active or inactive are those of the source. No rule for the calls is given here.

A short description of this experiment: qHTS Assay for Inhibitors of Influenza NS1 Protein Function: Mammalian Cell Viability. The following applies: NS1 counter-screen; at 100 µM (top of the series). The text has this: Influenza is a world-wide public health problem and emerging forms of the virus have the potential to cause a pandemic of equal or greater magnitude to the outbreaks recorded in 1918, 1957 or 1968. Vaccine development is proceeding and there also exist two classes of anti-influenza compounds. However these therapeutic modalities are neither fully effective nor widely enough available to fulfill global needs. In addition their potential usefulness against newly emergent strains is not known. Efforts are needed to develop novel agents against influenza virus, including broad-spectrum agents. Identification of small molecules that inhibit NS1 function either directly or by interfering with specific cellular pathways may be a key to increasing our defense against the virus.
We have miniaturized and optimized a cell based assay in which NS1 from influenza A is expressed in the budding yeast S. cerevisiae. NS1 is a multi-functional protein that counters the host innate immune response and facilitates viral versus cellular gene expression. Expression of NS1 causes a pronounced slow growth phenotype in yeast due to its intrinsic molecular activities. Small molecules that suppress the slow growth phenotype can be identified by a straightforward growth recovery assay using optical density (OD) as the measurement. The same yeast strain not expressing NS1 was used as positive control in the yeast growth recovery assay.
Hits resulting from this primary screen and other follow-up screens, were tested in four concentrations for this mammalian cell viability assay, using MDCK cells.
NIH Chemical Genomics Center [NCGC]
NIH Molecular Libraries Probe Centers Network [MLPCN]
Assay Submitter (PI): Daniel Engel, University of Virgina
Opaque-walled 96-well plates were seeded with […] MDCK cells per well in 100 uL medium and incubated overnight at 37 deg C. The compound was added to triplicate wells for each concentration tested and incubated for 48 h at 37 deg C. The plate was equilibrated for 30 min at room temperature and 100 uL CellTiter Glo reagent (Promega) added according to the manufacturer's protocol. The plate was shaken for 2 min and then incubated for 10 min at room temperature. Luminescence was recorded in an LMAX 384 reader (Molecular Devices) with integration time of 1 s.
A general note: Quantitative high-throughput screening tests each substance at several concentrations.
A word on the viability: it is a read-out of living cells in per cent, often relative to untreated cells. Turning to `COc1cc(-c2ccnc3c2c(C)nn3-c2ccc(F)cc2)ccc1O`, the viability was 65%.

Take `COc1cc(-c2c(C#N)c(=O)[nH]c3c2c(C)nn3-c2ccccc2)ccc1O`: the viability is 85.2%.

As for `COc1cc(-c2c(C#N)c(N)nc3c2c(C)nn3-c2ccccc2)ccc1O`, the viability is 101%.

Turning to `COc1cc(-c2c(C#N)c(N)nc3c2c(C)nn3-c2ccc(C)cc2)ccc1O`, the viability was 94%.

With `COc1cc(-c2ccnc3c2c(C)nn3-c2cccc(F)c2)ccc1O`, the viability was 122%.

`COc1ccc(-c2c(C#N)c(N)nc3c2c(C)nn3-c2ccccc2)cc1OC`: the viability is 101%.

For `COc1cc(-c2c(C#N)c(N)nc3c2c(C)nn3-c2ccc(C)cc2)cc(OC)c1OC`, the viability is 99.9%.

For `Cc1nn(-c2ccc(Cl)cc2)c2nc(N)c(C#N)c(-c3ccc(O)c(O)c3)c12`, the viability is 68.5%.

Consider `COc1ccc(-c2ccnc3c2c(C)nn3-c2ccc(F)cc2)cc1OC`, for which the viability was 93.4%.

Consider `COc1ccc(-c2c(C#N)c(N)nc3c2c(C)nn3-c2ccc(F)cc2)cc1OC`, for which the viability was 101%.

On to `COc1cc(-c2c(C#N)c(N)nc3c2c(C)nn3-c2ccc(C)c(C)c2)ccc1O`, for which the viability is 99.3%.

In the case of `COc1cc(-c2c(C#N)c(=O)[nH]c3c2c(C)nn3-c2ccccc2)cc(OC)c1OC`, the viability was 97.8%.

As to `Cc1nn(-c2ccccc2)c2nc3[nH]c(=O)[nH]c(=O)c3c(-c3ccc4c(c3)OCO4)c12`, the viability is 72.3%.

Consider `COc1ccc(-c2c(C#N)c(N)nc3c2c(C)nn3-c2ccc(Cl)cc2)cc1OC`, for which the viability is 103%.

As to `COc1cccc(-n2nc(C)c3c(-c4ccc(O)c(OC)c4)ccnc32)c1`, the viability is 124%.

Turning to `COc1ccc(-c2c(C#N)c(N)nc3c2c(C)nn3-c2ccc(C)cc2)cc1OC`, the viability is 103%.

`COc1cc(-c2ccnc3c2c(C)nn3-c2ccc(C(F)(F)F)cc2)ccc1O`: the viability was 118%.

Take `COc1ccc(-n2nc(C)c3c(-c4ccc(O)c(OC)c4)ccnc32)cc1`: the viability is 108%.

Take `CCOC(=O)c1cnc2c(c(C)nn2-c2ccc(F)cc2)c1-c1ccc(O)c(OC)c1`: the viability is 54.9%.

In the case of `COc1cc(-c2c(C#N)c(N)nc3c2c(C)nn3-c2ccc(F)cc2)ccc1O`, the viability was 88%.

As for `COc1cc(-c2ccnc3c2c(C)nn3-c2cccc(C(F)(F)F)c2)ccc1O`, the viability was 114%.

`COc1cc(-c2c(C#N)c(N)nc3c2c(C)nn3-c2ccc(C)c(C)c2)cc(OC)c1OC`: the viability was 90.8%.

With `COc1ccc(-c2c3c(C)nn(-c4ccccc4)c3nc3[nH]c(=O)[nH]c(=O)c23)cc1O`, the viability is 102%.

Turning to `Cc1ccc(-n2nc(C)c3c(-c4ccc(O)c(O)c4)c(C#N)c(N)nc32)cc1`, the viability was 94.7%.

Take `Cc1nn(-c2ccccc2)c2nc(N)c(C#N)c(-c3ccc(O)c(O)c3)c12`: the viability is 105%.

`COc1cc(-c2c3c(C)nn(-c4ccccc4)c3nc3[nH]c(=O)[nH]c(=O)c23)ccc1O`: the viability is 101%.

Regarding `COc1ccc(-c2c3c(C)nn(-c4ccccc4)c3nc3[nH]c(=O)[nH]c(=O)c23)cc1OC`, the viability was 83.5%.

As to `COc1cc(-c2c(C#N)c(N)nc3c2c(C)nn3-c2ccc(Cl)cc2)cc(OC)c1OC`, the viability was 92.1%.

Consider `COc1cccc(-c2ccnc3c2c(C)nn3-c2ccc(F)cc2)c1`, for which the viability was 4.7% (active).

As for `COc1cc(-c2c(C#N)c(N)nc3c2c(C)nn3-c2ccc(F)cc2)cc(OC)c1OC`, the viability was 90.7%.

`COc1cc(-c2c3c(C)nn(-c4ccccc4)c3nc3[nH]c(=O)[nH]c(=O)c23)cc(OC)c1O`: the viability is 98.6%.

As for `COc1ccc(-c2ccnc3c2c(C)nn3-c2ccc(F)cc2)cc1`, the viability is 114%.

On to `Cc1nn(-c2ccc(F)cc2)c2nc(N)c(C#N)c(-c3ccc(O)c(O)c3)c12`, for which the viability was 86%.
